Measurements as given in the supplement of paper PMC10849652.
Targets with a hit are over-represented here; the source holds about 8,800 in all. About 0.5% of all pairs of compound and target were hits. Unmarked numbers belong to inactive results.

What was measured:
Assay in all cases: log2 fold change, soluble protein after heating vs DMSO (PISA); higher = thermal stabilisation; K562 lysate, 10 uM; active = over 0.2 and 3.5 SD of the protein, either way, in both replicates (recomputed)
[1] = compound: CCCS(=O)(=O)Nc1ccc(F)c(C(=O)c2c[nH]c3ncc(-c4ccc(Cl)cc4)cc23)c1F [vemurafenib]
Procedure, shortened: (§1)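 Values give the log-two fold change in thermal stability against solvent controls, from duplicates. Crude K562 extract at 1 mg/mL protein, made by dounce homogenisation in PBS pH 7.4 with 1 mM MgCl2, was treated with 10 μM compound for 30 min. After 3 min heating across 48°C-58°C, aliquots were pooled, adjusted to 0.5% NP-40 at 4°C and centrifuged at 21,000xg for 90 min. The supernatant was measured by TMTpro 16plex LC-MS/MS with channel sums equalised.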

[2] = compound: CCCS(=O)(=O)Nc1ccc(F)c(C(=O)c2c[nH]c3ncc(Cl)cc23)c1F
Procedure, shortened: as §1

[3] = compound: CCN(CCCOc1ccc2c(Nc3cc(CC(=O)Nc4cccc(F)c4)[nH]n3)ncnc2c1)CCOP(=O)(O)O [barasertib]
Procedure, shortened: as §1

[4] = compound: CC[C@@H]1C(=O)N(C)c2cnc(Nc3ccc(C(=O)NC4CCN(C)CC4)cc3OC)nc2N1C1CCCC1
Procedure, shortened: as §1

[5] = compound: CC[C@@H]1C(=O)N(C)c2cnc(Nc3ccc(C(=O)N[C@H]4CC[C@H](N5CCN(CC6CC6)CC5)CC4)cc3OC)nc2N1C(C)C [volasertib]
Procedure, shortened: as §1

[6] = compound: CCn1c(C(=O)N(C2CC2)C2CC2)cc2c3c(ncn3C)c(Nc3cc(C)n(C)n3)nc21
Procedure, shortened: as §1

[7] = compound: CCn1cc(-c2ccnc3[nH]c(-c4cccc(CN(C)C)c4)cc23)c(-c2ccc(NC(=O)N(C)C)cc2)n1
Procedure, shortened: as §1

[8] = compound: CN1CCC(CNc2ccc3ncc(-c4cccc(OC(F)(F)F)c4)n3n2)CC1
Procedure, shortened: as §1

[9] = compound: CN1CCN(CCOc2cc(OC3CCOCC3)c3c(Nc4c(Cl)ccc5c4OCO5)ncnc3c2)CC1 [saracatinib]
Procedure, shortened: as §1

[10] = compound: CN1CCN(c2nc(C3=C(c4c[nH]c5ccccc45)C(=O)NC3=O)c3ccccc3n2)CC1 [sotrastaurin]
Procedure, shortened: as §1

[11] = compound: CN1CC[C@H](c2c(O)cc(O)c3c(=O)cc(-c4ccccc4Cl)oc23)[C@H](O)C1 [alvocidib]
Procedure, shortened: as §1

[12] = compound: CN1CCc2c(c3ccccc3n2Cc2ccc(C(=O)NO)cc2)C1 [Tubastatin A]
Procedure, shortened: as §1

[13] = compound: CNC(=O)C1=CC=CC=C1NC2=NC(=NC=C2Cl)NC3=C(C=C(C=C3)N4CCOCC4)OC
Procedure, shortened: as §1

[14] = compound: CNC(=O)c1ccc(Nc2ncc(C(F)(F)F)c(NCc3nccnc3N(C)S(C)(=O)=O)n2)cc1 [defactinib]
Procedure, shortened: as §1

[15] = compound: CNc1nc(-c2ccc3c(N)n[nH]c3c2)cc(N2C[C@@H](C(=O)NC3CCCCC3)CC[C@H]2C)n1
Procedure, shortened: as §1

[16] = compound: COC(=O)N[C@@H](C)CNc1nccc(-c2cn(C(C)C)nc2-c2cc(Cl)cc(NS(C)(=O)=O)c2F)n1 [encorafenib]
Procedure, shortened: as §1

[17] = compound: COC(=O)[C@H](CCSC)NC(=O)C1=C(C=C(C=C1)NC[C@H](CS)N)C2=CC=CC=C2
Procedure, shortened: as §1

[18] = compound: COc1cc(Nc2ncc3c(n2)-c2ccc(Cl)cc2C(c2c(F)cccc2OC)=NC3)ccc1C(=O)O [alisertib]
Procedure, shortened: as §1

[19] = compound: COc1cc2nc(-c3cc(F)ccc3O)nc(N[C@@H]3CNC[C@H]3C(C)(C)O)c2cc1OC
Procedure, shortened: as §1

[20] = compound: COc1cc2ncnc(Nc3ccc(F)c(Cl)c3)c2cc1OCCCN1CCOCC1 [gefitinib]
Procedure, shortened: as §1

## HADHB (UniProt P55084)
Chain of UniProt P55084 (P55084 whole entry, looked up): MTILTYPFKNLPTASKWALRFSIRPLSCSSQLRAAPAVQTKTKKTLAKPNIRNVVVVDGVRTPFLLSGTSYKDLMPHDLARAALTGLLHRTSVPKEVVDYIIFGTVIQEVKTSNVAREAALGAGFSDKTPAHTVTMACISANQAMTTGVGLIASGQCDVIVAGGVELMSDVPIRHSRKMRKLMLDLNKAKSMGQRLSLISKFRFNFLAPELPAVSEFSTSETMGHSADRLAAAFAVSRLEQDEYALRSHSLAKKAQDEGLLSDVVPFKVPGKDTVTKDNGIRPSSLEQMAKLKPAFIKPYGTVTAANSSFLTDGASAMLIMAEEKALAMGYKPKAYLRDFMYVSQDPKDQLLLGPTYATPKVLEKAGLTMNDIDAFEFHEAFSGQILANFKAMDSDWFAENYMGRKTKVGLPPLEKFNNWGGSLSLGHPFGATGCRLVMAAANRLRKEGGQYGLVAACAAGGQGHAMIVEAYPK
[1]
  log2 fold change: -0.019
[2]
  log2 fold change: -0.004
[3]
  log2 fold change: -0.124
[4]
  log2 fold change: 0.047
[5]
  log2 fold change: 0.099
[6]
  log2 fold change: -0.005
[7]
  log2 fold change: -0.001
[8]
  log2 fold change: 0.074
[9]
  log2 fold change: 0.012
[10]
  log2 fold change: -0.069
[11]
  log2 fold change: -0.046
[12]
  log2 fold change: 0.033
[13]
  log2 fold change: 0.081
[14]
  log2 fold change: -0.065
[15]
  log2 fold change: -0.03
[16]
  log2 fold change: -0.058
[17]
  log2 fold change: 0.072
[18]
  log2 fold change: -0.019
[19]
  log2 fold change: -0.019
[20]
  log2 fold change: 0.022

## IARS (UniProt P41252)
[1]
  log2 fold change: 0.004
[2]
  log2 fold change: 0.011
[3]
  log2 fold change: 0.026
[4]
  log2 fold change: -0.086
[5]
  log2 fold change: -0.079
[6]
  log2 fold change: 0.048
[7]
  log2 fold change: 0.044
[8]
  log2 fold change: -0.111
[9]
  log2 fold change: 0.006
[10]
  log2 fold change: 0.014
[11]
  log2 fold change: 0.006
[12]
  log2 fold change: -0.134
[13]
  log2 fold change: 0.01
[14]
  log2 fold change: 0.02
[15]
  log2 fold change: -0.03
[16]
  log2 fold change: 0
[17]
  log2 fold change: 0.134
[18]
  log2 fold change: 0.02
[19]
  log2 fold change: 0.008
[20]
  log2 fold change: -0.021

## GPR108 (UniProt Q9NPR9)
Chain of UniProt Q9NPR9 (Q9NPR9 whole entry, looked up): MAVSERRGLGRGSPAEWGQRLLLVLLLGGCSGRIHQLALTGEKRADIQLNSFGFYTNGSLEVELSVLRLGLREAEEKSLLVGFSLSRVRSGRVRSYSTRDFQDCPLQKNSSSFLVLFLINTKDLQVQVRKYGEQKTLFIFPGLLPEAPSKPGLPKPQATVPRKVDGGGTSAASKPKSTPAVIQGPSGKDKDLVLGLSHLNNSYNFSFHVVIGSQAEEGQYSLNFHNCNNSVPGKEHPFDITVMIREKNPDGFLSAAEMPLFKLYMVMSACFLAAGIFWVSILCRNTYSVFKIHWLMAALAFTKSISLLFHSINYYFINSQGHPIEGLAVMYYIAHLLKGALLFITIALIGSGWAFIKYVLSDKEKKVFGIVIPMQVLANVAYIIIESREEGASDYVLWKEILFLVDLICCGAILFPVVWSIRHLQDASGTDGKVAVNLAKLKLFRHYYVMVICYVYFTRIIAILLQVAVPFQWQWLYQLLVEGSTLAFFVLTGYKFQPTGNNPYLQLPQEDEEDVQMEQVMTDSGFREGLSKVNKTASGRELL
[1]
  log2 fold change: 0.001
[2]
  log2 fold change: -0.059
[3]
  log2 fold change: -0.03
[4]
  log2 fold change: 0.01
[5]
  log2 fold change: 0.03
[6]
  log2 fold change: 0.031
[7]
  log2 fold change: 0.057
[8]
  log2 fold change: 0.01
[9]
  log2 fold change: 0.092
[10]
  log2 fold change: 0.019
[11]
  log2 fold change: -0.068
[12]
  log2 fold change: -0.034
[13]
  log2 fold change: 0.075
[14]
  log2 fold change: 0
[15]
  log2 fold change: 0.014
[16]
  log2 fold change: 0.11
[17]
  log2 fold change: -0.066
[18]
  log2 fold change: 0.001
[19]
  log2 fold change: 0.047
[20]
  log2 fold change: 0.002

## IMMT (UniProt Q16891)
Chain of UniProt Q16891 (Q16891 whole entry, looked up): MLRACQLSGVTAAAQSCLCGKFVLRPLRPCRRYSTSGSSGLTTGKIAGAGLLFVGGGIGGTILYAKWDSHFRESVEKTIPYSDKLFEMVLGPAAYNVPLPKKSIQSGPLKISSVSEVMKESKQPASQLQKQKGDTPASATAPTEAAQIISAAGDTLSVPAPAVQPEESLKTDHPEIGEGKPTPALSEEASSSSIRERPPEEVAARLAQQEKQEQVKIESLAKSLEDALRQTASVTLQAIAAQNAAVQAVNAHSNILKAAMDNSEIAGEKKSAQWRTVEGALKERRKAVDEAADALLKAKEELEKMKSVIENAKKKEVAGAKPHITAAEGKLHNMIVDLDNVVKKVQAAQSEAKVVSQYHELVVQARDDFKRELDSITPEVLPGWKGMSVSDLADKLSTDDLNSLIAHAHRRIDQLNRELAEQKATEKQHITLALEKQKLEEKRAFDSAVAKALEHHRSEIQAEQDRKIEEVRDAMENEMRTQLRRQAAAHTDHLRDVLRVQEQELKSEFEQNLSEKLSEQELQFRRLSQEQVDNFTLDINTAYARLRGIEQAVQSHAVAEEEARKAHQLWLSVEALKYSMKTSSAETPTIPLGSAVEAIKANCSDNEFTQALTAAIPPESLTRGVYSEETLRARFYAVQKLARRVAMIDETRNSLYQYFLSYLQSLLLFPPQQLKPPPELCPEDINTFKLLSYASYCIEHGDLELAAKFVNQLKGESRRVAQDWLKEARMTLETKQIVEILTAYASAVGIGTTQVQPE
[1]
  log2 fold change: -0.016
[2]
  log2 fold change: -0.006
[3]
  log2 fold change: 0.004
[4]
  log2 fold change: -0.046
[5]
  log2 fold change: 0.015
[6]
  log2 fold change: 0.015
[7]
  log2 fold change: -0.005
[8]
  log2 fold change: -0.212 (active)
[9]
  log2 fold change: 0.01
[10]
  log2 fold change: -0.012
[11]
  log2 fold change: 0.031
[12]
  log2 fold change: -0.079
[13]
  log2 fold change: -0.03
[14]
  log2 fold change: 0.019
[15]
  log2 fold change: -0.041
[16]
  log2 fold change: 0.014
[17]
  log2 fold change: -0.045
[18]
  log2 fold change: 0.034
[19]
  log2 fold change: -0.145
[20]
  log2 fold change: -0.022

## GYPA (UniProt P02724)
Chain of UniProt P02724 (P02724 whole entry, looked up): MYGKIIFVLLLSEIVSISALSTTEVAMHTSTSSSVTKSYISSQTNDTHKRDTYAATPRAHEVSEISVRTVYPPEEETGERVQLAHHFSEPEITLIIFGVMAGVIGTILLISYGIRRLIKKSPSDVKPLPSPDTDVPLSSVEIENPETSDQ
[1]
  log2 fold change: -0.011
[2]
  log2 fold change: -0.008
[3]
  log2 fold change: 0.254
[4]
  log2 fold change: 0.188
[5]
  log2 fold change: 0.009
[6]
  log2 fold change: -0.081
[7]
  log2 fold change: 0.587 (active)
[8]
  log2 fold change: -0.259
[9]
  log2 fold change: 0.01
[10]
  log2 fold change: 0.011
[11]
  log2 fold change: 0.311
[12]
  log2 fold change: 0.068
[13]
  log2 fold change: 0.005
[14]
  log2 fold change: 0.063
[15]
  log2 fold change: 0.207
[16]
  log2 fold change: -0.004
[17]
  log2 fold change: -0.015
[19]
  log2 fold change: 0.06

## KCTD20 (UniProt Q7Z5Y7)
Chain of UniProt Q7Z5Y7 (Q7Z5Y7 whole entry, looked up): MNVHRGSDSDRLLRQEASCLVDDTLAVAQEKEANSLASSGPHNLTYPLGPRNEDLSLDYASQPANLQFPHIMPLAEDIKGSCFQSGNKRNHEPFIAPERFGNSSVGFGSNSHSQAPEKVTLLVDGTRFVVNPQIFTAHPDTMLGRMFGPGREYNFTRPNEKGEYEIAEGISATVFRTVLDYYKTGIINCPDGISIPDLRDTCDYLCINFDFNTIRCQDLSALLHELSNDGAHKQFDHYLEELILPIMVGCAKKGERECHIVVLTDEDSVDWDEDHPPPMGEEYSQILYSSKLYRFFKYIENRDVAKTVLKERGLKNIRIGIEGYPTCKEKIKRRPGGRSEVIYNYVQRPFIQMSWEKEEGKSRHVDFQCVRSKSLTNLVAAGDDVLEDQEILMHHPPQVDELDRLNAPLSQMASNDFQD
[1]
  log2 fold change: 0.17
[2]
  log2 fold change: 0.02
[3]
  log2 fold change: 0.052
[4]
  log2 fold change: 0.046
[5]
  log2 fold change: 0.007
[6]
  log2 fold change: -0.055
[7]
  log2 fold change: 0.018
[8]
  log2 fold change: -0.037
[9]
  log2 fold change: 0.048
[10]
  log2 fold change: 0.025
[11]
  log2 fold change: 0.05
[12]
  log2 fold change: -0.174
[13]
  log2 fold change: 0.01
[14]
  log2 fold change: -0.041
[15]
  log2 fold change: -0.025
[16]
  log2 fold change: -0.165
[17]
  log2 fold change: -0.058
[18]
  log2 fold change: -0.089
[19]
  log2 fold change: -0.095
[20]
  log2 fold change: 0.035

## GSTP1 (UniProt P09211)
Chain of UniProt P09211 (P09211 whole entry, looked up): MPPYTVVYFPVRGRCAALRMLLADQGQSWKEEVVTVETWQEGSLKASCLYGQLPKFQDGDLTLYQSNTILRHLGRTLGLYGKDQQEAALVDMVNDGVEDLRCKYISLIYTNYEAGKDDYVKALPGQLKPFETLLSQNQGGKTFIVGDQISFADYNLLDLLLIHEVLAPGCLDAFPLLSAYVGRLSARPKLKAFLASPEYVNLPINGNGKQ
[1]
  log2 fold change: -0.007
[2]
  log2 fold change: -0.017
[3]
  log2 fold change: 0.008
[4]
  log2 fold change: 0.003
[5]
  log2 fold change: 0.034
[6]
  log2 fold change: 0.324 (active)
[7]
  log2 fold change: -0.059
[8]
  log2 fold change: 0.021
[9]
  log2 fold change: 0
[10]
  log2 fold change: -0.002
[11]
  log2 fold change: 0.04
[12]
  log2 fold change: -0.057
[13]
  log2 fold change: -0.017
[14]
  log2 fold change: 0.008
[15]
  log2 fold change: -0.036
[16]
  log2 fold change: -0.052
[17]
  log2 fold change: 0.061
[18]
  log2 fold change: 0.037
[19]
  log2 fold change: -0.008
[20]
  log2 fold change: 0.007

## IRS2 (UniProt Q9Y4H2)
Chain of UniProt Q9Y4H2 (Q9Y4H2 whole entry, looked up): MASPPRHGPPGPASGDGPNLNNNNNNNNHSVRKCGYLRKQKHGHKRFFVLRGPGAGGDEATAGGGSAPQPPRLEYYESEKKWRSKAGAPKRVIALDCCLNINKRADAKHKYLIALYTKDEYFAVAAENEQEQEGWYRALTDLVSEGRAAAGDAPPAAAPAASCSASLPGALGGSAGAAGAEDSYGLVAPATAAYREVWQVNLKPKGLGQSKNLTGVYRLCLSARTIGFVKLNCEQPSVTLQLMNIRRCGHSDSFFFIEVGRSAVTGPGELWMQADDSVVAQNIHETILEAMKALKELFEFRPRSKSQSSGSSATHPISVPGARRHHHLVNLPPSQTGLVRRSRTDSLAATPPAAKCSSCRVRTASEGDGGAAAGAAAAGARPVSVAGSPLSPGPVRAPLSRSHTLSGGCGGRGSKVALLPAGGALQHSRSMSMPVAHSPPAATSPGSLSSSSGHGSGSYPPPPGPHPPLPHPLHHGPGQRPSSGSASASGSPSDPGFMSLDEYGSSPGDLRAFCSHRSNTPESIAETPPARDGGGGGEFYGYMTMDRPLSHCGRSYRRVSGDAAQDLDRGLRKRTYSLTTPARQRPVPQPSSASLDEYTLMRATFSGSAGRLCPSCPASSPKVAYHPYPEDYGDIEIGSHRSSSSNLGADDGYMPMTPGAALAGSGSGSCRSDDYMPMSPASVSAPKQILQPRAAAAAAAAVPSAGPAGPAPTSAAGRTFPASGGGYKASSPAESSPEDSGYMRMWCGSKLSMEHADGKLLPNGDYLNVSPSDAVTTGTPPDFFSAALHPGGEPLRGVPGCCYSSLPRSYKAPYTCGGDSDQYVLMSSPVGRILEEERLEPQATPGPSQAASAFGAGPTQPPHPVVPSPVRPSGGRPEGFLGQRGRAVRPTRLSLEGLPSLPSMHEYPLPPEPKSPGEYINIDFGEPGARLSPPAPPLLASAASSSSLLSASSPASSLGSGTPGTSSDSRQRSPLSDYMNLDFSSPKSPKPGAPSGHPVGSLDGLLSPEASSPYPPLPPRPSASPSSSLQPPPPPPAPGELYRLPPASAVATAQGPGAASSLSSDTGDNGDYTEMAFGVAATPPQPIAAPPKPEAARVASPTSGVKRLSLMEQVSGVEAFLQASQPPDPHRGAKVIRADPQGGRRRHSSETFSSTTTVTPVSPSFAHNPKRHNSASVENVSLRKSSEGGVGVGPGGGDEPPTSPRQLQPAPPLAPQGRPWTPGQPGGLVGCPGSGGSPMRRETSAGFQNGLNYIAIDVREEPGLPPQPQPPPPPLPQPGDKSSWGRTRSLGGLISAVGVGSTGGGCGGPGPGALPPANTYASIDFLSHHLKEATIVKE
[2]
  log2 fold change: 0.026
[3]
  log2 fold change: -0.019
[5]
  log2 fold change: -0.073
[6]
  log2 fold change: 0.047
[7]
  log2 fold change: -0.698
[8]
  log2 fold change: 0.341
[9]
  log2 fold change: 0.013
[10]
  log2 fold change: -0.025
[11]
  log2 fold change: -0.301
[12]
  log2 fold change: -0.254
[13]
  log2 fold change: -0.02
[15]
  log2 fold change: 0.275
[18]
  log2 fold change: 0.068
[19]
  log2 fold change: 0.004
[20]
  log2 fold change: 0.08
